Screens: PubChem, National Center for Advancing Translational Sciences (NCATS)
Compounds with a hit are over-represented: about 2.9% of the library has one in this group of screens.
DRD3 antagonist: qHTS of D3 Dopamine Receptor Antagonist: qHTS | D3R cells, DiscoveRx beta-arrestin luminescence, antagonist mode; active compounds read low | max response, negative = inhibition, % | 360,000 tested, 2.5% active; in the data active = max response below about -50%; inconclusive = no clear call, values can overlap the other calls; note: % is set by controls: 0 for no effect and ±100 for the full control effect
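Cells plated overnight at 1500 cells/well, then exposed to library compounds with dopamine controls for 90 minutes at 37 degrees C. DiscoveRx reagent added for 30–60 minutes at room temperature; luminescence read, quantitative HTS format.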
TSG101-PTAP inh: qHTS Assay for Iinhibitors of HIV-1 Budding by Blocking the Interaction of PTAP/TSG101; Fluorescence polarization, FITC-PTAP peptide / Tsg101 binding; Potency, µM (top dose mostly 115 µM), inactives show top-dose activity change, negative = inhibition, usual class: inhibitors; 340,000 tested, under 10 active; AID 493005, 2010; active = well fitted inhibition curve with a large enough effect in the main read-out, with a control signal flat, not every such curve was filed as active; inconclusive = small, poorly fitted or top-dose-only effect, or effect the other way, or a change in a side signal; inactive = no such curve, though single readings can be large or run the other way; note: potency is the fitted concentration of half-maximal effect; % of control where 0% means no effect
Target sequence (Q99816 whole entry, looked up): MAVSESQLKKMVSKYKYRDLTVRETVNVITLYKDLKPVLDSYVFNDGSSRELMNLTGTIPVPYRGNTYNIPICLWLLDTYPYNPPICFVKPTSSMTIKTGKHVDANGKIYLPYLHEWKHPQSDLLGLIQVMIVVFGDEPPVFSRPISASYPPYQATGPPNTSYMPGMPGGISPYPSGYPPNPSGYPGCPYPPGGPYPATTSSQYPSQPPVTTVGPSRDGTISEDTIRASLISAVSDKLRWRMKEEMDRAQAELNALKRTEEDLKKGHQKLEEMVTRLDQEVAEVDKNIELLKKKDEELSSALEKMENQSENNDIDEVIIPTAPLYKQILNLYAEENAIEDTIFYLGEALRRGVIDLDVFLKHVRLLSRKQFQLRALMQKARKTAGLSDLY
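Compounds were pin-transferred onto Tsg101 binding domain (10 uM final) in HEPES pH 7.5 buffer, then FITC-PTAP peptide was added at 50 nM final. After 20 min at RT, polarization reported peptide displacement across a qHTS concentration series.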
DRD3 agonist: qHTS of D3 Dopamine Receptor Agonist: qHTS; D(3) dopamine receptor (Homo sapiens), P35462; 410,000 tested, 0.58% active; max activation, %; D3R DiscoveRx beta-arrestin cells, luminescence, 90 min; in the data active = max activation above about 30%; note: 0% is about no effect
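Cells at 1500/well, incubated overnight, then treated with pinned compounds (dopamine as control) for 90 min at 37 degrees C. DiscoveRx reagent added for 30 - 60 minutes at room temperature; luminescence read.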
Rango release inh: qHTS Assay for Inhibitors of RanGTP induced Rango (Ran-regulated importin-beta cargo) - Importin beta complex dissociation. Biochemical FRET Rango-importin beta, RanGTP-induced dissociation. Snurportin-1 (Homo sapiens) + GTP-binding nuclear protein Ran (Homo sapiens) + Importin …. 340,000 tested, 0.071% active. Potency, µM (doses to about 46.1 µM), without a hit: at the highest dose activity change, negative = inhibition; note: potency is the fitted concentration of half-maximal effect; % of control where 0% means no effect; nearly all actives have a fitted effect of over 45% in size
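Rango (0.1 uM)–importin beta (0.25 uM) complex; RanGTP-RCC1 trigger; 45 min RT; CFP/YFP FRET read.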
MmCpn inh: Inhibitors of TCP-1 ring complex (TRiC) of Methanococcus maripaludis (MmCpn): qHTS. Chaperonin Mm-Cpn (Methanococcus maripaludis). Potency, µM (top dose mostly 76.9 µM), inactives show top-dose activity, negative = inhibition, hits mostly inhibitors. 330,000 tested, 0.031% active. purified Mm-Cpn ATPase, ADP Transcreener TR-FRET; active = well fitted inhibition curve with a large enough effect; inconclusive = small, poorly fitted or top-dose-only effect; note: potency is the fitted concentration of half-maximal effect; % is set by controls: 0 for no effect and ±100 for the full control effect; nearly all actives have a fitted effect of over 80% in size
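Purified archaeal chaperonin (25 nM final) was preincubated with compound for 10 min at 37°C, then ATP (10 uM final) was added for 30 min at 37°C in Tris pH 7.4/KCl/MgCl2/DTT buffer. ADP was quantified by HTRF Transcreener TR-FRET.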
Rango complex inh: qHTS Assay for Inhibitors of Rango (Ran-regulated importin-beta cargo) - Importin beta complex formation. Rango CFP/YFP FRET sensor + importin beta, 45 min. 340,000 tested, 0.031% active. Importin subunit beta-1 (Homo sapiens), Q14974. Potency, µM (doses to about 92.2 µM), for inactives: at the top dose inhibition of complex formation;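 note: potency is the fitted concentration of half-maximal effect; 0% = DMSO wells and 100% = buffer wells lacking importin beta; nearly all actives have a fitted effect of over 15% in size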
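Inhibition scored from the CFP 486 nm/YFP 530 nm FRET ratio 45 min after adding 0.125 microM importin beta to 50 nM Rango biosensor preincubated 5 min with compound (room temperature, PBS with DTT, Tween-20, BSA). No-importin wells as positive control.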
The depositor's hits bear a star; ? = inconclusive; . = no result given. Unless noted, calls come from the whole dose curve.

SMILES	DRD3 antagonist	TSG101-PTAP inh	DRD3 agonist	Rango release inh	MmCpn inh	Rango complex inh
CC(=O)N1CCc2c(sc3c2c(=O)n(-c2ccccc2)c(=O)n3Cc2cccc(C(F)(F)F)c2)C1	.	.	-14	.	.	.
NC(c1ccc(F)c(F)c1)c1nc(-c2cncnc2)cs1 (stereo unspecified)	0	.	1	.	.	.
Cc1cc(C)c(C2C(C#N)=C(N)Oc3n[nH]c(C)c32)cc1CN1CCCC1 (stereo unspecified)	-112*	-6%	-31	18%	3%	-1%
CN1CCN(CC(O)COc2ccccc2)CC1 (stereo unspecified)	6	?	0	-13%	-2%	0%
O=P(O)(O)C(Sc1ccc(Cl)cc1)P(=O)(O)O	.	.	3	.	.	.
CCN1CCN(c2cc(C)c3cc(NC(=O)c4cncc(Br)c4)ccc3n2)CC1	-69*	-4%	-11	5%	-17%	?
CN(Cc1ccccc1)CC(O)COc1ccc(CNCCCOc2cccnc2)cc1 (stereo unspecified)	?	-7%	-12	8%	-4%	-4%
COC(=O)c1[nH]c2ccccc2c1NC(=O)CCN1CCSCC1	-57*	0%	1	1%	-2%	-1%
COc1cc(CN2CCN(C(O)(c3ccccc3)c3ccccc3)CC2)cc(OC)c1OC	-72*	-3%	-23	2%	2%	-1%
C=CC(=O)Nc1cc2c(Nc3ccc(F)c(Cl)c3)ncnc2cc1OCCCN1CCOCC1	.	.	-17	.	.	.
COc1cc(/C=C(\C#N)c2nc3ccc(C)cc3[nH]2)c([N+](=O)[O-])cc1OC	-52*	0%	-3	-26%	0%	6%
COc1ccc(CC(=O)NCCN2CCCC2)cc1	-4	-3%	-4	2%	1%	1%
Cc1ccc(S(=O)(=O)N2CCN(S(=O)(=O)c3ccccc3)C2)cc1	-51*	.	3	1%	-1%	-1%
CCN1CCCC(CO)(Cc2ccccc2)C1 (stereo unspecified)	16	-6%	-3	-23%	0%	-1%
Cc1cc(C)cc(NC(=O)CCc2c(C)nc3nc(CNC(=O)c4cccc(F)c4)nn3c2C)c1	.	.	9	.	.	.
CCOC(=O)C(=Cc1ccc(-n2ccnc2)cc1)C(=O)OCC	-56*	1%	-2	1%	4%	1%
CN(CC(=O)NC1CCN(Cc2ccccc2)CC1)S(=O)(=O)c1ccc(Br)s1	-56*	0%	-20	-12%	0%	1%
COc1ccccc1C(=O)Nc1ccc2oc(-c3cccc(Cl)c3Cl)nc2c1	.	.	-6	.	.	.
CCc1nc2ccc(C(=O)NC3CCN(Cc4ccccc4)CC3)cn2c1N(C)Cc1ccc(N(C)C)cc1	-63*	.	-22	.	.	.
COc1cc(C(=O)O/N=C2\C=CC(=O)C(C)=C2)cc(OC)c1OC	-57*	-2%	-6	-5%	-24%	0%
Cc1cccn2c(=O)c3cc(C(=O)Nc4ccc(Cl)c(Cl)c4)sc3nc12	.	.	8	.	.	.
CCc1ccc(NC(=O)CN(c2ccc(Cl)cc2)S(=O)(=O)c2ccsc2C(=O)OC)cc1	.	.	-10	.	.	.
Cc1ccc(C23CC4CC(CC(C(=O)N5CCN(C)CC5)(C4)C2)C3)cc1	-55*	-4%	-20	-1%	2%	4%
COc1ccc(C(=O)NC2CC3CCCC(C2)N3Cc2ccccc2)cc1 (stereo unspecified)	-108*	-7%	-21	-14%	0%	0%
CCc1nnc2c3ccccc3nc(Nc3cc(C)cc(C)c3)n12	.	.	-5	.	.	.
